# Data: PubChem BioAssay AID651711 (Broad Institute, 2012)
# “And” between values parts separate entries of the source, which are not always exact repeats. Equal entries are not always repeated. Out of some 350,000 compounds screened, about 180 (0.051%) were called active. This is one part of a sample in which actives are shown more often than they occur.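 The calls were made as follows: active = mean replicate inhibition above about 25%, with every replicate also reaching it (limit read from the data, passing the limit was not always enough); inconclusive = only one of those two criteria met; inactive = neither criterion met.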
# Target: Protein disulfide-isomerase A6 (Homo sapiens) (UniProt Q15084)
# Assay: ERp5 (PDIA6) reductase activity blockers – biochemical, turbidity, absorbance 650 nm, single point, primary screen (AID 651711)
# Details: ERp5 insulin aggregation, 90 min, at 9.99 µM, hits give high values
# Sequence of Protein disulfide-isomerase A6 (Homo sapiens) (Q15084 whole entry, looked up): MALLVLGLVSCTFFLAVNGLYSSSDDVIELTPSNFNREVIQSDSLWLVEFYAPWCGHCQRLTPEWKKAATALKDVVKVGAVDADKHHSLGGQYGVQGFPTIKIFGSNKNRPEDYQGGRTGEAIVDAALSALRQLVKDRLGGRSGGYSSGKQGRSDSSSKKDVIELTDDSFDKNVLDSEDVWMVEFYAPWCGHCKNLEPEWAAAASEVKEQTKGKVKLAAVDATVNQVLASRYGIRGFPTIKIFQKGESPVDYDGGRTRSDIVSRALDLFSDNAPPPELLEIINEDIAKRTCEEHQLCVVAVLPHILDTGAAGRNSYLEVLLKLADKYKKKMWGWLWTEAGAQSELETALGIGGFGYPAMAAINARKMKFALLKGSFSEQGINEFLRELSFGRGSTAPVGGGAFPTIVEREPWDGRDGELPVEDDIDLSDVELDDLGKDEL
row,SMILES,inhibition
1,COCC(=O)N1C[C@@H]2[C@H](c3ccccc31)[C@@H](CO)N2C(=O)C1CC1,-1.61% (inactive)
2,Cn1cnc(S(=O)(=O)N2C[C@@H](O)COC[C@H]3O[C@@H](CC(=O)NCc4ccc(F)cc4)CC[C@@H]32)c1,-0.766% (inactive)
3,C[C@H](CO)N1C[C@H](C)[C@H](CN(C)S(=O)(=O)c2cccc(F)c2)OCc2cnnn2CCCC1=O,-5.61% (inactive)
4,COCC(=O)Nc1ccc2c(c1)C(=O)N(C)[C@@H]1CC[C@H](CC(=O)NCC3CC3)O[C@@H]1CO2,7.57% (inactive)
5,CC(C)C#Cc1cnc2c(c1)C(=O)N([C@H](C)CO)C[C@@H](C)[C@H](CN(C)Cc1ccccc1)O2,-2.64% (inactive)
6,N#C[C@@H]1[C@H](c2ccccc2-c2ccc(F)cc2)[C@@H](CO)N1c1ncc(-c2ccccc2)s1,3.09% (inactive)
7,CCN1C(=O)N[C@@H]2C[C@H](C(=O)N3CCCC3)[C@H](C)[C@H](c3ccccc3)C[C@@H]21,0.542% (inactive)
8,Cc1noc(C)c1S(=O)(=O)Nc1ccc2c(c1)C(=O)N([C@H](C)CO)C[C@H](C)[C@H](CN(C)S(C)(=O)=O)OCCCC[C@H](C)O2,-0.161% (inactive)
9,C[C@@H]1CN([C@@H](C)CO)C(=O)Cc2cc(NC(=O)Nc3cccc4ccccc34)ccc2O[C@@H]1CN(C)CC1CCCCC1,3.82% (inactive)
10,CO[C@@H]1CN(C)C(=O)c2cc(NC(=O)C3CCOCC3)ccc2OC[C@H](C)N(Cc2cccnc2)C[C@H]1C,7.73% (inactive)
11,CC(C)NC(=O)Nc1ccc2c(c1)C(=O)N([C@H](C)CO)C[C@@H](C)[C@@H](CN(C)Cc1ccncc1)O2,-5.48% (inactive)
12,CCCC#Cc1cnc2c(c1)C(=O)N([C@H](C)CO)C[C@@H](C)[C@@H](CN(C)C(=O)C1CCOCC1)O2,2.67% (inactive)
13,COc1ccccc1S(=O)(=O)N1C[C@@H](O)COC[C@H]2O[C@H](CC(=O)O)CC[C@@H]21,-5.9% (inactive)
14,CO[C@@H]1CN(C)C(=O)c2ccc(NC(=O)NC(C)C)cc2OC[C@@H](C)N(Cc2ccc(-c3ccccn3)cc2)C[C@H]1C,-3.96% (inactive)
15,O=C(C[C@@H]1C[C@H]2c3cc(NC(=O)NC4CCCC4)ccc3O[C@H]2[C@@H](CO)O1)NC1CCCCC1,5.32% (inactive)
16,C[C@@H]1CN([C@H](C)CO)C(=O)Cc2cc(NC(=O)Nc3cccc4ccccc34)ccc2O[C@H]1CN(C)C(=O)Nc1ccc2c(c1)OCO2,-12.4% (inactive)
17,C/C=C/c1ccc2c(c1)O[C@H](CN(C)C(=O)Cc1ccccn1)[C@H](C)CN([C@H](C)CO)S2(=O)=O,-3.16% (inactive)
18,O=S(=O)(c1ccccc1)N1CC[C@@H]2[C@@H](CO)Nc3ccc(C#Cc4cccc(F)c4)cc3[C@@H]21,-0.006% (inactive)
19,C[C@@H]1CN([C@H](C)CO)C(=O)c2cc(-c3ccc(F)cc3)cnc2O[C@@H]1CN(C)C(=O)C1CCC1,1.7% (inactive)
20,CCNC(=O)[C@H]1[C@H](CO)[C@H]2Cn3c(ccc(/C=C/c4ccccc4)c3=O)[C@@H]1N2C(=O)C1CCC1,-5.59% (inactive)
21,C[C@H](CO)N1C[C@H](C)[C@H](CN(C)CC2CCCCC2)Oc2ccc(NC(=O)CCN3CCOCC3)cc2CC1=O,0.283% (inactive)
22,COCC#Cc1ccc([C@H]2[C@H](CO)N3C(=O)CN(C(=O)Nc4ccccc4F)C[C@@H]23)cc1,3.85% (inactive)

row,SMILES,inhibition
1,Cc1ccccc1S(=O)(=O)N[C@@H]1CC[C@H](CCn2cc(-c3ccc(F)cc3)nn2)O[C@@H]1CO,0.302% (inactive)
2,C[C@@H]1CN([C@H](C)CO)C(=O)c2cc(-c3cncnc3)cnc2O[C@@H]1CN(C)Cc1ccc(Oc2ccccc2)cc1,-1.07% (inactive) and -77.5% (inactive)
3,CC(=O)c1c(C)[nH]c(C(=O)COC(=O)c2cccs2)c1C,14.1% (inactive)
4,COc1ccc(S(=O)(=O)Nc2ccc3c(c2)CC(=O)N([C@H](C)CO)C[C@@H](C)[C@@H](CN(C)C(=O)Nc2cccc4ccccc24)O3)cc1,11.8% (inactive)
5,COc1ccc(NC(=O)N(C)C[C@@H]2OCc3ccccc3-c3c(n(C)c4ccccc34)C(=O)N([C@H](C)CO)C[C@H]2C)cc1,1.51% (inactive)
6,C/C=C/c1ccccc1[C@H]1[C@@H](C#N)N(C(C)=O)[C@@H]1CO,0.399% (inactive)
7,C/C=C/c1ccc([C@H]2[C@@H](CO)N(C(=O)NCCC)[C@H]2CN(C)C(C)=O)cc1,5.18% (inactive)
8,COc1ccc2c3c(n(C)c2c1)[C@@H](CO)N(C(=O)CN1CCOCC1)CC31CN(C(=O)CC2CC2)C1,-0.576% (inactive)
9,CO[C@H](CN(C)C(=O)c1ccc2c(c1)OCO2)[C@H](C)CN([C@@H](C)CO)S(=O)(=O)c1ccc(Cl)cc1,3% (inactive)
10,CC(C)NC(=O)N(C)C[C@H]1OCCCC[C@@H](C)Oc2ccc(NS(C)(=O)=O)cc2C(=O)N([C@H](C)CO)C[C@H]1C,-1.99% (inactive)
11,Cc1[nH]c2ccccc2c1CC(=O)Nc1ccc(Nc2cccnc2)c(-c2cccc(Cl)c2)c1,-5.11% (inactive)
12,COc1ccc(-c2ccc([C@@H]3[C@@H](C#N)N(C(=O)C4CCCCC4)[C@H]3CO)cc2)cc1,-2.17% (inactive)
13,C[C@@H]1CN([C@@H](C)CO)C(=O)CCCn2cc(nn2)CO[C@@H]1CN(C)Cc1ccccc1C(=O)O,1.73% (inactive)
14,CN(C)CC(=O)N1[C@@H](CO)[C@H](c2ccccc2)C12CN(C(=O)c1cccc(F)c1)C2,2.27% (inactive)
15,O=C(C[C@@H]1CC[C@@H]2[C@H](COC[C@H](O)CN2C(=O)Cc2ccccc2)O1)NC1CCC1,9.77% (inactive)
16,CN1C(=O)c2cc(NC(=O)C3CCCC3)ccc2OC[C@@H]2O[C@@H](CC(=O)NCCc3ccncc3)CC[C@@H]21,-3.7% (inactive)
17,C[C@@H]1CN([C@H](C)CO)C(=O)Cc2cc(NC(=O)Nc3cccc4ccccc34)ccc2O[C@@H]1CN(C)Cc1ccc(C(=O)O)cc1,2.16% (inactive)
18,C[C@@H]1CN([C@@H](C)CO)C(=O)c2cccc(NS(=O)(=O)c3ccc(F)cc3)c2O[C@@H]1CN(C)Cc1ccc(C(=O)O)cc1,0.602% (inactive)
19,CO[C@@H]1CN(C)C(=O)c2cc(NS(=O)(=O)c3cccc(F)c3)ccc2OC[C@@H](C)NC[C@@H]1C,3.66% (inactive)
20,C[C@H]1CN([C@@H](C)CO)C(=O)c2cccc(NC(=O)Nc3ccc(F)cc3)c2O[C@@H]1CN(C)C(=O)Nc1ccc2c(c1)OCO2,4.97% (inactive)
21,C/C=C/c1ccc([C@@H]2[C@H](CO)N(C(=O)c3cnccn3)C23CN(C(C)=O)C3)cc1,-4.61% (inactive)
